Source: PubChem
An excerpt weighted towards active compounds, which were near 8.2% of everything screened.
KB-V1 cytotox: KB-V1 MDR subline cytotoxicity. Potency, µM (doses to about 46.1 µM), hits mostly cytotoxic. 400,000 compounds, 3.4% hits. KB-V1 MDR cells viability, CellTiter-Glo, 72 h; further: on the % scale 0 is the no-effect control and ±100 the full control effect; nearly all actives have a fitted effect of over 60% in size
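Potencies derive from concentration-effect curves fitted to normalized luminescence (CellTiter-Glo) of KB-V1 cells treated for 72 h at 37 degrees C in phenol-red-free DMEM containing 10% FBS.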
ELG1 repair inh: ELG1-dependent DNA repair inhibition | HEK293T ELG1-luciferase reporter, luminescence, 16 h; DNA damage induced by 5-fluorouridine | Potency, µM (top dose mostly 46.1 µM), for the others: at the top dose activity change, negative = inhibition, most hits filed as inhibitors | AID 504467 | 330,000 compounds, 2.3% hits; further: on the % scale 0 is the no-effect control and ±100 the full control effect; nearly all actives have a fitted effect of over 55% in size
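Step one: seed 2,000 cells per well. Step two: pin-transfer compound or DMSO alongside 5-fluorouridine. Step three: incubate 16 hr, 37 °C, 5% CO2. Step four: add ONE-Glo, wait 30 min, read luminescence.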
SW480 rereplic: DNA re-replication induction in SW480 cells. SW480 DNA re-replication, Hoechst DNA content imaging, 48 h. Potency, µM (top dose mostly 46.1 µM), for the others: at the highest dose re-replication activation, usual class: activators. AID 624297. 340,000 compounds, 1.8% hits; further: % of control where 0% means no effect; nearly all actives have a fitted effect of over 55% in size
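Treated cells incubate 48 hr (37 C, 5% CO2), are stained 40 min with Hoechst, and nuclear fluorescence is enumerated; a rise in nuclei with high DNA signal marks re-replication.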
KB-3-1 tox: kills parental KB-3-1 adenocarcinoma cells; KB-3-1 viability, CellTiter-Glo ATP luminescence, 72 h; Potency, µM (doses to about 46.1 µM), actives largely listed as cytotoxic; 400,000 compounds, 1.4% hits; AID 1347075; further: on the % scale 0 is the no-effect control and ±100 the full control effect; nearly all actives have a fitted effect of over 60% in size
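Cytotoxicity in the drug-sensitive parental line KB-3-1 was scored as loss of CellTiter-Glo luminescence following 72 h incubation with compound. Values come from curve fitting of normalized concentration-response data.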
MCF10A rerep: DNA re-replication induction in MCF 10a cells. 350,000 compounds, 2.9% hits. AID 624296. Potency, µM (titrated, usually from 46.1 µM), for the others: at the highest dose activity, positive = re-replication, usual class: activators. MCF 10A DNA re-replication, Hoechst nuclear intensity, 48 h; further: % of control where 0% means no effect; nearly all actives have a fitted effect of over 50% in size
Numbers without * were called inactive; i = inactive; ? = inconclusive; · = not tested or not shown; [ ] = dose if it differs, or a comment. The call rests on the fitted dose curve; in most records, active means well fitted curve in the direction sought with a large enough effect; inconclusive means small, poorly fitted or top-dose-only effect, or another doubt; inactive means no such curve, though single readings can be large; an effect the other way counts as inactive or inconclusive. Potency means the concentration at half of the fitted maximal effect.

SMILES	KB-V1 cytotox	ELG1 repair inh	SW480 rereplic	KB-3-1 tox	MCF10A rerep
O=C(CN1CCN(S(=O)(=O)c2ccc(Br)s2)CC1)NC1CCCCC1	10µM*	·	-2%	i	-1%
COc1ccc(-c2n[nH]c(C(F)(F)F)c2-c2cc3ccccc3o2)c(O)c1	18µM*	-15%	9%	i	-2%
CCOc1ccc(OCCC(=O)OCC(=O)NCCc2ccc(S(N)(=O)=O)cc2)cc1	?	17%	?	?	-8%
CCOCc1c(C(=O)N2CCN(CC(=O)Nc3ccc(F)cc3)CC2)oc2ccccc12	?	-15%	-2%	i	?
COc1cc(OC)cc(C(=O)Nc2cccc(NC(=O)c3ccccc3)c2)c1	i	16µM*	1%	i	0%
Cc1c(C(=O)NCc2cccnc2)oc2ccc(S(=O)(=O)N3CCC4(CC3)OCCO4)cc12	?	23µM*	-5%	i	1%
COc1cc2c(NC3CCN(C)CC3)nc(N3CCN(C)CC3)nc2cc1OCCCN(C)C	i	·	·	?	·
COc1ccc(NC(=O)c2n[nH]c(=O)c3ccccc23)cc1S(=O)(=O)N1CCCCC1	?	23µM*	16%	i	-1%
CCOC(=O)C1=CCC(c2cccc(C)c2)N(S(=O)(=O)c2ccc(C)cc2)C1 (centres undefined)	i	·	·	i	·
Cc1csc(Sc2ccc([N+](=O)[O-])cc2C(=O)OCC(=O)NC2CCCC(C)C2C)n1 (centres undefined)	i	?	?	i	18µM*
O=C(CN1CCN(S(=O)(=O)c2ccc(Br)cc2)CC1)N/N=C/c1ccc(Br)s1	21µM*	?	3%	i	-7%
CCN1CCN(c2oc(/C=C/c3ccccc3)nc2C#N)CC1	i	10%	?	i	23µM*
COc1ccc(C(C)(C)C)cc1NC(=O)c1cc(S(=O)(=O)N(C)C)ccc1N1CCCC1	23µM*	?	1%	i	8%
CCOc1cc(NC(C)=O)ccc1C(=O)OC	·	·	-9%	·	-7%
CC(=O)Oc1c(I)cc(I)cc1C(=O)Nc1ccc(Cl)cc1	16µM*	-17%	?	23µM*	7.3µM*
O=C(NCc1ccccc1)c1cc(=O)nc2sc(-c3ccccc3)nn12	13µM*	-1%	0%	?	11%
COCCNC(=S)NC(=O)CC12CC3CC(CC(C3)C1)C2	16µM*	-10%	23%	i	-37%
CC1C/C(=C/c2ccccn2)C(=O)/C(=C/c2ccccn2)C1 (centres undefined)	i	4.6µM*	0.29µM*	?	2.3µM*
Oc1ccc(C[C@H]2CN([C@@H](Cc3ccc(O)cc3)CN3CCC[C@@H]3CN3C(=S)NC[C@@H]3Cc3ccccc3)C(=S)N2CC2CCCCCC2)cc1	i	·	·	?	·
O=C(NCc1cc(C(F)(F)F)cc(C(F)(F)F)c1)C1CC(c2ccccc2C(F)(F)F)=NO1 (centres undefined)	?	8%	-10%	i	1%
Cc1ccc(C(C(=O)NCc2ccco2)N(C(=O)CNC(=O)c2cccs2)c2c(C)cccc2C)cc1 (centres undefined)	i	17%	?	i	18µM*
O=C(NCc1ccco1)/C(=C/c1cccc(C(F)(F)F)c1)c1nc2ccccc2[nH]1	21µM*	-27%	?	?	23µM*
Cc1ccc(C)c2[nH]c(=O)c(CN(CCN3CCCC3)C(=O)Nc3cccc(Cl)c3)cc12	i	15µM*	3%[9.22 µM]	?	4%
O=C(Nc1ccc2ccccc2c1)Nc1nnc(-c2ccc(Cl)cc2)s1	i	·	·	i	·
CCN(CC)S(=O)(=O)c1cc(C(=O)NC2CCCCC2)ccc1C	13µM*	?	-2%	i	15%
SMILES	KB-V1 cytotox	ELG1 repair inh	SW480 rereplic	KB-3-1 tox	MCF10A rerep
CNC(C)C#Cc1ccc2oc3cccc(OC)c3c(=O)c2c1 (centres undefined)	i	?	3%	i	1%
CCOc1cc(Cl)c(NC(=O)CC)cc1OCC	i	2%	18µM*	i	-1%
O=c1n2c(c(O)n1C1CCCCC1)C(c1ccccc1)=Nc1ccccc1C2	16µM*	·	·	i	·
Cc1ccc([C@@H]2[C@@H]3C(=O)N(C)C(=O)[C@@H]3[C@@H]3C(=O)Nc4ccccc4C(=O)N23)cc1	i	2%	2%	i	-15%
Cc1ccc(NC(=O)c2ccccc2[N+](=O)[O-])nc1	i	-5%	?	?	?
CCCc1cc(=O)[nH]c(SCC(=O)N(CC)c2c(N)n(Cc3ccccc3)c(=O)[nH]c2=O)n1	i	2%	-9%	i	0%
Nc1c(Cl)cnn(-c2ccccc2)c1=O	i	·	4%	i	-2%
COc1ccc(CCCNC(=O)C2Cc3c(-c4ccc(NC(C)=O)cc4)ccnc3O2)cc1 (centres undefined)	i	·	·	?	·
COc1ccccc1C1=NN(C(=S)Nc2ccccc2)C(c2ccco2)C1 (centres undefined)	15µM*	?	?	?	13%
COc1ccc(C2NC(=O)c3ccccc3N2)cc1OC (centres undefined)	i	?	-7%	i	?
Cc1nc2ccn(Cc3ccccc3)c(=O)c2cc1C(=O)N1CCN(c2ccccc2)CC1	i	8.2µM*	-1%	i	1%
O=C(CNC(=O)c1ccccc1)N/N=C/c1cc(Br)ccc1O	?	-29%	?	?	13%
COc1ccc(OCC(=O)Nc2cc(-c3nc4ccccc4o3)ccc2Cl)cc1	?	·	·	i	·
CCN(CC)CCN(C(=O)c1ccc(S(=O)(=O)N(C)C2CCCCC2)cc1)c1nc2c(C)cccc2s1	?	-1%	1%	?	?
O=C1NC[C@H](CCCCN2CCN(CCC3CCCCC3)C(=O)C2=O)N(CCc2ccccc2)C1=O	i	·	·	i	·
O=C(CSc1nc(NS(=O)(=O)c2ccccc2)cc(=O)[nH]1)Nc1ccc(Cl)cc1	i	0%	-23%	?	0%
CN(C)Cc1cc(C(C)(C)c2ccccc2)ccc1O	i	·	?	i	4%
Cc1cc(NC(=O)COc2ccccc2)cc(-c2nc3ccccc3o2)c1O	i	·	·	i	·
CS(=O)(=O)N(CC(=O)NC1CCCCC1)Cc1ccc(Cl)cc1	i	10%	0%	i	-2%
CCCc1nc2ccc(NC(=O)c3cccs3)cc2c(=O)n1Cc1ccc(Cl)cc1	i	16µM*	-3%	i	13%
Nc1nc(SCc2ccc(Br)cc2)[nH]c(=O)c1-c1ccccc1	i	-6%	17%	i	12%
Cc1ccc(/C=N/NC(=O)c2cc(C)oc2C)cc1	?	?	4.6µM*	?	?
Cc1ccc(N2CCN(C(=O)c3ccccc3)CC2)c(C)c1	i	-23%	0%	i	2%
CCO[C@@H]1OC(C(=O)NCc2ccccc2)=C[C@H](c2ccc(C(F)(F)F)cc2)[C@H]1CCCO	i	?	?	i	2.9µM*
